# Key:
# [1] = biological target: T1, Serine/threonine-protein kinase ULK2 (Homo sapiens) (UniProt Q8IYT8); conditions: at 1 µM
# T1 sequence (whole entry): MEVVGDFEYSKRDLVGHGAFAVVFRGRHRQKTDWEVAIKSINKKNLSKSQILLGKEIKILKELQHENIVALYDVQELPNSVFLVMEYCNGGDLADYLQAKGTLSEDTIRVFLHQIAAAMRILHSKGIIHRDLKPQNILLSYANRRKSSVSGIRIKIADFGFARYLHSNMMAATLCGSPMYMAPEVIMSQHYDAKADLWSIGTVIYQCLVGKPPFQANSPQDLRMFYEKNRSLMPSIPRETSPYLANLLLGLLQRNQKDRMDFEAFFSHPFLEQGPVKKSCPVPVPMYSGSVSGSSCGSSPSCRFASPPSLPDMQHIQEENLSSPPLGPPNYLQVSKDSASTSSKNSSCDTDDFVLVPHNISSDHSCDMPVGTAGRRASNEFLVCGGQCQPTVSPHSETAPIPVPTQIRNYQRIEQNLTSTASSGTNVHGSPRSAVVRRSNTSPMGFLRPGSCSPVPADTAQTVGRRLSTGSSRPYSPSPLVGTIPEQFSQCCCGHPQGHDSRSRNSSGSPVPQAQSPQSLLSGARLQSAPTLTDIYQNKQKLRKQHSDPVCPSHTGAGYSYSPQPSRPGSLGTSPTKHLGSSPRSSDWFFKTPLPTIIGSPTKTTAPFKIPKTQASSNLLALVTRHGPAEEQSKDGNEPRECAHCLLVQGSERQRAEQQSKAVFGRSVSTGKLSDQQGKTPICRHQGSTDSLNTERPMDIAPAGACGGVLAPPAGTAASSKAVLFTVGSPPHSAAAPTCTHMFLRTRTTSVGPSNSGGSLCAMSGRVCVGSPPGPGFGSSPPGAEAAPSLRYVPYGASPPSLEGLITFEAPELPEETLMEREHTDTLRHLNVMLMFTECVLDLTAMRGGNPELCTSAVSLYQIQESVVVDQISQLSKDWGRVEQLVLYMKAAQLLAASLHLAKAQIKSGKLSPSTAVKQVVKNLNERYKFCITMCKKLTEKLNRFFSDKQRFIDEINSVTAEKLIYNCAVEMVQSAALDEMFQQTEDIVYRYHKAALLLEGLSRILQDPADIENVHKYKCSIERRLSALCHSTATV
# [2] = biological target: T1, Serine/threonine-protein kinase ULK2 (Homo sapiens); conditions: at 10 µM
# [3] = biological target: T2, Serine/threonine-protein kinase ULK3 (Homo sapiens) (UniProt Q6PHR2); conditions: at 1 µM
# T2 sequence (whole entry): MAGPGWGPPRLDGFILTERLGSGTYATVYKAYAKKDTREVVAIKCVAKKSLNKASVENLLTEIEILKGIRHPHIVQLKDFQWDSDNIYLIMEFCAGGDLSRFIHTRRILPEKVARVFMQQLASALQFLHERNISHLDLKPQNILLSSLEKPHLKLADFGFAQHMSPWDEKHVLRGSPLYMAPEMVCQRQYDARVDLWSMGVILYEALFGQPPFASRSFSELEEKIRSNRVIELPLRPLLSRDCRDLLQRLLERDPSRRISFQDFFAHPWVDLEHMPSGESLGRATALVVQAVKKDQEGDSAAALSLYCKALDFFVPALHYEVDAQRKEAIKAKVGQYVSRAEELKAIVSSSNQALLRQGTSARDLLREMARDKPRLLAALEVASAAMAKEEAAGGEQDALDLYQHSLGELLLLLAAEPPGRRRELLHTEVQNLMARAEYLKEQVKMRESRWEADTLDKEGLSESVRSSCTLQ
# [4] = biological target: T2, Serine/threonine-protein kinase ULK3 (Homo sapiens); conditions: at 10 µM
# [5] = biological target: Serine/threonine-protein kinase VRK2 (Homo sapiens) (UniProt Q86Y07); conditions: at 1 µM
# [6] = biological target: Serine/threonine-protein kinase VRK2 (Homo sapiens) (UniProt Q86Y07); conditions: at 10 µM
# [7] = biological target: Serine/threonine-protein kinase WNK2 (Homo sapiens) (UniProt Q9Y3S1); conditions: at 1 µM
# Serine/threonine-protein kinase WNK2 (Homo sapiens), sequence (Q9Y3S1 whole entry): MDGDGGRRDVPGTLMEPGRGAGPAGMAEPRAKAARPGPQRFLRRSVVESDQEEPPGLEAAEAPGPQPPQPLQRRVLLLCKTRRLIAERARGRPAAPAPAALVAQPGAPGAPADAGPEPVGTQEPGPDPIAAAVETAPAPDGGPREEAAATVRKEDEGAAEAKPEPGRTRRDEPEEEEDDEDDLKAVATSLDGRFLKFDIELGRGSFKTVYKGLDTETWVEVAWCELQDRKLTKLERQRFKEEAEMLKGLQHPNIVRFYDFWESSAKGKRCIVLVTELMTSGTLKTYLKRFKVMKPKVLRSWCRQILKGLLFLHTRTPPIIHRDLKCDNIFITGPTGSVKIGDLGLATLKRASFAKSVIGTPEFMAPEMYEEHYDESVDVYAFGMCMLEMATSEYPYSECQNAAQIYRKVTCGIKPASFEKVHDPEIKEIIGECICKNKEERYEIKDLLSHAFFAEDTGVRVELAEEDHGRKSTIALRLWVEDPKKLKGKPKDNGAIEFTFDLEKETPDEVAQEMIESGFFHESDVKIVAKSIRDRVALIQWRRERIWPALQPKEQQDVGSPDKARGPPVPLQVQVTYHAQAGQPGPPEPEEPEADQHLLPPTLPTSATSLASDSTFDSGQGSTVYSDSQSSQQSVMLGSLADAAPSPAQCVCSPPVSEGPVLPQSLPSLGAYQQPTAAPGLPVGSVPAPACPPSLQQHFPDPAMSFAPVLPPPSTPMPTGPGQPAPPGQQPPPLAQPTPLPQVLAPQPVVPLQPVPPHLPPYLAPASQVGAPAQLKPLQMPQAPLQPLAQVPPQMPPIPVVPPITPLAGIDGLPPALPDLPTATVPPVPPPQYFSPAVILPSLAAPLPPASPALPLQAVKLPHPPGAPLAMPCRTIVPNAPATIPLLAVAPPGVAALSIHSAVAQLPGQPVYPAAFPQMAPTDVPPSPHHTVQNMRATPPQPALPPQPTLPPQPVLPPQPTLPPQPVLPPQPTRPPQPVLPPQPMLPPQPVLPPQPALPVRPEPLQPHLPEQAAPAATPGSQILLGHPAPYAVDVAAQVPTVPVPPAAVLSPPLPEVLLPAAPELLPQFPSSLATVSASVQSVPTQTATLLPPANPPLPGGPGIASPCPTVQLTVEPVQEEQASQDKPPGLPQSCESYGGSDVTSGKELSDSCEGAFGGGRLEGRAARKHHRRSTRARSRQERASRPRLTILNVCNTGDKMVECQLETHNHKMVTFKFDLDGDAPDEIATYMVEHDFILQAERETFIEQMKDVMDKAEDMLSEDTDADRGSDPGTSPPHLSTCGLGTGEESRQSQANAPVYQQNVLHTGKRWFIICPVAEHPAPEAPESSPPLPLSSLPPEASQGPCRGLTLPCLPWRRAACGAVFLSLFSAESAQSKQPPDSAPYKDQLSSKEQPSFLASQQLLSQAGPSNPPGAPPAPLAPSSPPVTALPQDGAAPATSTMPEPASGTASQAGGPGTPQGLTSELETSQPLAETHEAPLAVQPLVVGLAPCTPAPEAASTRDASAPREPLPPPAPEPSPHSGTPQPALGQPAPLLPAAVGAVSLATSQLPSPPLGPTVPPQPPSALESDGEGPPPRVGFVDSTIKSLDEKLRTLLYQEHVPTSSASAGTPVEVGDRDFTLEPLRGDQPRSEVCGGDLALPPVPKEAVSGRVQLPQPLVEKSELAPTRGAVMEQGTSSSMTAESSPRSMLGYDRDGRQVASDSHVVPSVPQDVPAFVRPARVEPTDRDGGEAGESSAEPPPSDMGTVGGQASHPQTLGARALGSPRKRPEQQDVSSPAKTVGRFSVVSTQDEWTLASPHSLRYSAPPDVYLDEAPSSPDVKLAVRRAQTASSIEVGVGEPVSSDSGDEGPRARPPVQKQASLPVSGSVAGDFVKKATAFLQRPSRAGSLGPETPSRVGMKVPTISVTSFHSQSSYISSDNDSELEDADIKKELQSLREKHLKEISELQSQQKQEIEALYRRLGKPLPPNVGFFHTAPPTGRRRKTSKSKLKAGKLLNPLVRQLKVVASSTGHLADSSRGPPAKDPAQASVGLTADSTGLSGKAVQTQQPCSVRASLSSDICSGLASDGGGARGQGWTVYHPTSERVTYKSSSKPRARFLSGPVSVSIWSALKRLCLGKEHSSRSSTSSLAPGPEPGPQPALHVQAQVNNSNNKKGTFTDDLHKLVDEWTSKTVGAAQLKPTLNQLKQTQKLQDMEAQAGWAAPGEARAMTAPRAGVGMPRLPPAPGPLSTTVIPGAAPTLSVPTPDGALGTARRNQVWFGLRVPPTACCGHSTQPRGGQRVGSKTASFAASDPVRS
# [8] = biological target: Serine/threonine-protein kinase WNK2 (Homo sapiens) (UniProt Q9Y3S1); conditions: at 10 µM
# [9] = biological target: Serine/threonine-protein kinase WNK3 (Homo sapiens) (UniProt Q9BYP7); conditions: at 1 µM
# Serine/threonine-protein kinase WNK3 (Homo sapiens), sequence (Q9BYP7 whole entry): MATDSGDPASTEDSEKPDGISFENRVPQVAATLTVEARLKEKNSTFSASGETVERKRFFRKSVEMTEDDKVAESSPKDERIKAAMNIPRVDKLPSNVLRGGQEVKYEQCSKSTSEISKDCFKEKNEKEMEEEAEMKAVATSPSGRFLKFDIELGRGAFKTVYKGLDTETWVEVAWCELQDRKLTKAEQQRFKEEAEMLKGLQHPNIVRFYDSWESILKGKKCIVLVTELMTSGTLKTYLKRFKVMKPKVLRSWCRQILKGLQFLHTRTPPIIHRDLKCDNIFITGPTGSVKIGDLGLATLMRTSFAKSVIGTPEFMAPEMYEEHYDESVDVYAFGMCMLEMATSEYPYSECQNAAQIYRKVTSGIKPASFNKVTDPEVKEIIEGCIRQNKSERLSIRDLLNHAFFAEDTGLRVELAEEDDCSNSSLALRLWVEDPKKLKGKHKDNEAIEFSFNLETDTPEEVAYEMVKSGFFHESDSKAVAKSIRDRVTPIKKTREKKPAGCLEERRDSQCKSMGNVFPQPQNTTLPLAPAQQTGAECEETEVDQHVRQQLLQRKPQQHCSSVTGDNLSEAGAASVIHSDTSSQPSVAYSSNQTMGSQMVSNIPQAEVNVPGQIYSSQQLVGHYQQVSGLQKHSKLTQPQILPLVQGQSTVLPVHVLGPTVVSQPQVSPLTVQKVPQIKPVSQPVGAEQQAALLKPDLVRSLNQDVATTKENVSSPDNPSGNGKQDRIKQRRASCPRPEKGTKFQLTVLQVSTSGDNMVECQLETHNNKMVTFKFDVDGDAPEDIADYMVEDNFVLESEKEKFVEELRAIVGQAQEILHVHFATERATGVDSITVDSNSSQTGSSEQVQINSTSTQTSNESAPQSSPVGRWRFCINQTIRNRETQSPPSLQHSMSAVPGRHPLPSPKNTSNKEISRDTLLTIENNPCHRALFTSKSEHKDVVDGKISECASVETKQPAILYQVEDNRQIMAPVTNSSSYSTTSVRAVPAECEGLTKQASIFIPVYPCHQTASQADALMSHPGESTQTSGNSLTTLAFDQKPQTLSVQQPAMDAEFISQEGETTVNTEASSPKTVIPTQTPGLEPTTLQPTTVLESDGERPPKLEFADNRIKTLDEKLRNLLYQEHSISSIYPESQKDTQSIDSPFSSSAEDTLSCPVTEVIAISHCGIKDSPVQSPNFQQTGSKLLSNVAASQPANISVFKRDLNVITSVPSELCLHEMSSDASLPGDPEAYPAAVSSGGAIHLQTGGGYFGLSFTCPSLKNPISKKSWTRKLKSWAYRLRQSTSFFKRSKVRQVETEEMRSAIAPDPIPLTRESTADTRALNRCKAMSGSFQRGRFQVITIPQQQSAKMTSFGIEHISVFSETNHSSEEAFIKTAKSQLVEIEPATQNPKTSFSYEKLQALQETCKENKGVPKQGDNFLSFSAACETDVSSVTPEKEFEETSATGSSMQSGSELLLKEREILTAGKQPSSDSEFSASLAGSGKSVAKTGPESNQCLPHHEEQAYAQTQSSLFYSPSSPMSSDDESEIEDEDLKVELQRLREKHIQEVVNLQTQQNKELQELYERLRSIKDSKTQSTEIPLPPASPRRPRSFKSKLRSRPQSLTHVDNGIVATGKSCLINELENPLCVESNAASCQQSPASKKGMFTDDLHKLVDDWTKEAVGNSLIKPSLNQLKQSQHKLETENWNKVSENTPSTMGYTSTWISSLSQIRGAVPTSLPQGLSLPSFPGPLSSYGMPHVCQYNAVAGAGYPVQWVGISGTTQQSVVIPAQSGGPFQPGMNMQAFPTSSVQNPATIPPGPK
# [10] = biological target: Serine/threonine-protein kinase WNK3 (Homo sapiens) (UniProt Q9BYP7); conditions: at 10 µM
# [11] = biological target: Tyrosine-protein kinase Yes (Homo sapiens) (UniProt P07947); conditions: at 1 µM
# Tyrosine-protein kinase Yes (Homo sapiens), sequence (P07947 2-543 limits assumed): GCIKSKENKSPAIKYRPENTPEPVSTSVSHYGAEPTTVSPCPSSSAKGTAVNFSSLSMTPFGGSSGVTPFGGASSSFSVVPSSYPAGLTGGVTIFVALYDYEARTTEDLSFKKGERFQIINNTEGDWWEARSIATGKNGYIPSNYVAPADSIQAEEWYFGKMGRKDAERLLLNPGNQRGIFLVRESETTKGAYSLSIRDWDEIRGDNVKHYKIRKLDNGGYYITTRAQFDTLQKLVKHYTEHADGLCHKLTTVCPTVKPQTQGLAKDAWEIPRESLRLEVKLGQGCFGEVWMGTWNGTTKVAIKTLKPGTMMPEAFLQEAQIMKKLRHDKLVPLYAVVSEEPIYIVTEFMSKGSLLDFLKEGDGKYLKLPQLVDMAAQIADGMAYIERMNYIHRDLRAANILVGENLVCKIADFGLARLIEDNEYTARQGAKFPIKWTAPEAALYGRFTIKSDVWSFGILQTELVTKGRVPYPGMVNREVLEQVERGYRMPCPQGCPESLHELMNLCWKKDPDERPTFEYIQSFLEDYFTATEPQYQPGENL
# [12] = biological target: Tyrosine-protein kinase Yes (Homo sapiens) (UniProt P07947); conditions: at 10 µM
# [13] = biological target: T3, Tyrosine-protein kinase ZAP-70 (Homo sapiens) (UniProt P43403); conditions: at 1 µM
# T3 sequence (whole entry): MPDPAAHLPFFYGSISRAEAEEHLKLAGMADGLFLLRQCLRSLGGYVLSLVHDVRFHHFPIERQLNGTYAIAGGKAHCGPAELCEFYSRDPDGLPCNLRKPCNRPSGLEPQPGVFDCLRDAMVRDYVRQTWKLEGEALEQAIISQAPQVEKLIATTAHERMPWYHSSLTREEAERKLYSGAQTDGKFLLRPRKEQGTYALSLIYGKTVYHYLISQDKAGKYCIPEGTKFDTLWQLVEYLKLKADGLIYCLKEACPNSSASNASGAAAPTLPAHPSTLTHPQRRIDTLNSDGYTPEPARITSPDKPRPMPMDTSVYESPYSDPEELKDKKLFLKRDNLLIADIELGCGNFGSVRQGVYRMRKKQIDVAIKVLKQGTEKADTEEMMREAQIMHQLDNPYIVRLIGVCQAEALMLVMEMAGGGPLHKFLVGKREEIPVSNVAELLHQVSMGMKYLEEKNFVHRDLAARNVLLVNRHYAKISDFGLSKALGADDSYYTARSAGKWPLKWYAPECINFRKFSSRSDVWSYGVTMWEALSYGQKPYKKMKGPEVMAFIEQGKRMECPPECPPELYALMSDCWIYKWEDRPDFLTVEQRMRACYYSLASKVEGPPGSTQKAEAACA
# [14] = biological target: T3, Tyrosine-protein kinase ZAP-70 (Homo sapiens); conditions: at 10 µM
# [15] = biological target: Death-associated protein kinase 3 (Homo sapiens) (UniProt O43293); conditions: at 10 µM
# Death-associated protein kinase 3 (Homo sapiens), sequence (O43293 whole entry, looked up): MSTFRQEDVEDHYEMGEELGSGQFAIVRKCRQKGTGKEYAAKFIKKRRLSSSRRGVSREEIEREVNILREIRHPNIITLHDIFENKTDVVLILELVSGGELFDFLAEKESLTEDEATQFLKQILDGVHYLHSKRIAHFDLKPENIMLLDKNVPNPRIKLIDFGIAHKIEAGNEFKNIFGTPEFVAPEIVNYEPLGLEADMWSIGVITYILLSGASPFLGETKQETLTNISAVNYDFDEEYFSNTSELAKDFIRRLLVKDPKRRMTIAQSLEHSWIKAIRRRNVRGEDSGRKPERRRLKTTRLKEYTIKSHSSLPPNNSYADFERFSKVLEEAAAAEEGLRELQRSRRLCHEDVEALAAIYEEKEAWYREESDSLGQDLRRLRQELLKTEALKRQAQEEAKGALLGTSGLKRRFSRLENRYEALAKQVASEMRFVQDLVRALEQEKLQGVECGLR
# [16] = biological target: RAF proto-oncogene serine/threonine-protein kinase (Homo sapiens) (UniProt P04049); conditions: at 1 µM
# [17] = biological target: RAF proto-oncogene serine/threonine-protein kinase (Homo sapiens) (UniProt P04049); conditions: at 10 µM
# [18] = biological target: Mast/stem cell growth factor receptor Kit (Homo sapiens) (UniProt P10721); conditions: at 10 µM
# [19] = biological target: Mast/stem cell growth factor receptor Kit (Homo sapiens) (UniProt P10721); conditions: at 1 µM
# [20] = biological target: Death-associated protein kinase 3 (Homo sapiens) (UniProt O43293); conditions: at 1 µM
smiles,measurement,setting,value
CCn1cnc2c(Nc3cccc(Cl)c3)nc(N[C@@H]3CCCC[C@@H]3N)nc21,residual activity,[1],54%
same,residual activity,[2],15%
same,residual activity,[3],40%
same,residual activity,[4],8%
same,residual activity,[5],94% (inactive)
same,residual activity,[6],48%
same,residual activity,[7],88% (inactive)
same,residual activity,[8],45%
same,residual activity,[9],87% (inactive)
same,residual activity,[10],56%
same,residual activity,[11],7%
same,residual activity,[12],1%
same,residual activity,[13],93%
same,residual activity,[14],95%
same,residual activity,[15],55%
same,residual activity,[16],68%
same,residual activity,[17],23%
same,residual activity,[18],86%
CCc1nc(-c2ccc(OC)cc2)[nH]c1-c1ccncc1,residual activity,[1],115%
same,residual activity,[2],105%
same,residual activity,[5],113% (inactive)
same,residual activity,[6],101%
same,residual activity,[7],112% (inactive)
same,residual activity,[8],100%
same,residual activity,[10],108%
same,residual activity,[11],123%
same,residual activity,[12],101%
same,residual activity,[13],119%
same,residual activity,[14],121%
same,residual activity,[19],127%
same,residual activity,[18],104%
O=C1NC(=O)c2c1c1c3ccccc3n3c1c1c2c2ccccc2n1C1CCC3O1,residual activity,[3],58%
same,residual activity,[4],58%
same,residual activity,[7],100% (inactive)
same,residual activity,[8],99%
same,residual activity,[9],94% (inactive)
same,residual activity,[10],90%
same,residual activity,[13],132%
same,residual activity,[14],125%
same,residual activity,[20],80%
same,residual activity,[15],78%
same,residual activity,[16],77%
same,residual activity,[17],98%
O=C1NC(=O)c2cc(Nc3ccc(F)cc3)c(Nc3ccc(F)cc3)cc21,residual activity,[14],119%
O=[N+]([O-])/C=C/c1ccc2c(c1)OCO2,residual activity,[1],102%
same,residual activity,[2],92%
same,residual activity,[3],111%
same,residual activity,[4],91%
same,residual activity,[5],101% (inactive)
same,residual activity,[6],91%
same,residual activity,[7],109% (inactive)
same,residual activity,[8],88%
same,residual activity,[9],88% (inactive)
same,residual activity,[10],94%
same,residual activity,[11],118%
same,residual activity,[12],98%
same,residual activity,[13],111%
same,residual activity,[14],127%
same,residual activity,[20],96%
same,residual activity,[15],128%
same,residual activity,[16],87%
same,residual activity,[17],101%
same,residual activity,[19],113%
same,residual activity,[18],99%
O=C1NC(=O)c2c1c1c3ccccc3[nH]c1n1cncc21,residual activity,[14],102%
COc1ccc(S(=O)(=O)N(CCO)c2ccccc2CN(C)C/C=C/c2ccc(Cl)cc2)cc1,residual activity,[14],97%
COc1cc2ncnc(Nc3ccc(Oc4ccccc4)cc3)c2cc1OC,residual activity,[14],114%
CC(C)[C@H](CO)Nc1nc(Nc2cccc(Cl)c2)c2ncn(C(C)C)c2n1,residual activity,[1],83%
same,residual activity,[2],39%
same,residual activity,[3],39%
same,residual activity,[4],7%
same,residual activity,[5],85% (inactive)
same,residual activity,[6],30%
same,residual activity,[7],91% (inactive)
same,residual activity,[8],46%
same,residual activity,[9],82% (inactive)
same,residual activity,[10],51%
same,residual activity,[11],4%
same,residual activity,[12],0%
same,residual activity,[20],96%
same,residual activity,[16],73%
same,residual activity,[17],43%
same,residual activity,[19],117%
same,residual activity,[18],98%
O=C(Nc1ccc(Cl)cc1)c1ccccc1NCc1ccncc1,residual activity,[14],142%
NC(=O)Nc1sc(-c2ccc(F)cc2)cc1C(N)=O,residual activity,[14],107%
O=C(O)c1ccc2c3c1cccc3c(=O)n1c3ccccc3nc21,residual activity,[14],111%
CN[C@@H]1C[C@H]2O[C@@](C)([C@@H]1OC)n1c3ccccc3c3c4c(c5c6ccccc6n2c5c31)C(=O)NC4,residual activity,[1],2%
same,residual activity,[2],0%
same,residual activity,[5],108% (inactive)
same,residual activity,[6],90%
same,residual activity,[7],92% (inactive)
same,residual activity,[8],30%
same,residual activity,[9],88% (inactive)
same,residual activity,[16],109%
same,residual activity,[17],99%
COc1ccc2c(c1)c(C1=C(c3c[nH]c4ccccc34)C(=O)NC1=O)cn2CCCN(C)C,residual activity,[14],120%
c1cc(-c2cnn3cc(-c4ccc(OCCN5CCCCC5)cc4)cnc23)ccn1,residual activity,[1],50%
same,residual activity,[2],17%
same,residual activity,[3],84%
same,residual activity,[4],48%
same,residual activity,[5],119% (inactive)
same,residual activity,[11],7%
same,residual activity,[12],0%
same,residual activity,[14],101%
same,residual activity,[16],82%
same,residual activity,[17],47%
same,residual activity,[19],5%
same,residual activity,[18],2%
COc1cc(OC)c(/C=C2\C(=O)Nc3ccccc32)c(OC)c1,residual activity,[2],99%
same,residual activity,[3],95%
same,residual activity,[4],95%
same,residual activity,[5],83% (inactive)
same,residual activity,[6],32%
same,residual activity,[7],89% (inactive)
same,residual activity,[8],78%
same,residual activity,[9],93% (inactive)
same,residual activity,[10],83%
same,residual activity,[12],78%
same,residual activity,[13],90%
same,residual activity,[14],82%
same,residual activity,[15],96%
same,residual activity,[16],67%
same,residual activity,[17],67%
same,residual activity,[19],98%
same,residual activity,[18],105%
O=C1Nc2ccc3ncsc3c2/C1=C/c1c[nH]cn1,residual activity,[1],37%
same,residual activity,[2],6%
same,residual activity,[3],42%
same,residual activity,[4],7%
same,residual activity,[5],75% (inactive)
same,residual activity,[6],26%
same,residual activity,[7],89% (inactive)
same,residual activity,[8],57%
same,residual activity,[9],84% (inactive)
same,residual activity,[10],67%
same,residual activity,[11],52%
same,residual activity,[12],9%
same,residual activity,[13],102%
same,residual activity,[14],101%
same,residual activity,[20],68%
same,residual activity,[15],50%
same,residual activity,[16],48%
same,residual activity,[17],35%
same,residual activity,[19],25%
same,residual activity,[18],4%
